Experimental data: PubChem BioAssay (Tox21)
Inconclusive results are not listed. Calls of active or inactive are those of the source. Unless noted, the call rests on the fitted dose curve.

What was measured:
[1] = qHTS assay to identify small molecule agonists of the vitamin D receptor (VDR) signaling pathway - cell viability counter screen (AID 743224; active means well fitted curve in the direction sought with a large enough effect in the repeat runs; an effect the other way counts as inactive or inconclusive; further: series mostly up to about 63 µM; on the % scale 0 is the no-effect control and ±100 the full control effect; nearly all actives have a fitted effect of over 50% in size)
How it was run: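 VDR-bla cells, 4 h after plating, exposed to compounds for 16 h at 37C; viability then read in the same wells as CellTiter-Glo luminescence after 30 min at room temperature, following the bla FRET read.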

[2] = qHTS assay to identify small molecule antagonists of the vitamin D receptor (VDR) signaling pathway - cell viability counter screen (AID 743225; active means well fitted curve in the direction sought with a large enough effect in the repeat runs; an effect the other way counts as inactive or inconclusive; further: on the % scale 0 is the no-effect control and ±100 the full control effect; nearly all actives have a fitted effect of over 50% in size)
How it was run: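 Read-out: CellTiter-Glo luminescence measured 30 min after reagent addition at room temperature. Cells were VDR-bla HEK 293T exposed 16 h at 37C, 5% CO2, to compound with 3 nM final calcitriol agonist.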

[3] = qHTS assay to identify small molecule agonists of the NFkB signaling pathway - cell viability counter screen (AID 1159515); further: series mostly up to about 61 µM; on the % scale 0 is the no-effect control and ±100 the full control effect; nearly all actives have a fitted effect of over 55% in size
How it was run: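 NFkB-bla ME-180 cells, 2,000/well, plated overnight at 37 C; compound added for 5 hr at 37 C. Viability read in the same wells as the bla reporter, by CellTiter-Glo luminescence after 30 min at room temperature.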

[4] = qHTS assay to identify small molecule agonists of the endoplasmic reticulum stress response signaling pathway (AID 1159516; active means well fitted activation curve with a large enough effect in the signal ratio in the repeat runs, not every such curve was filed as active; the % refers to the signal ratio; further: on the % scale 0 is the no-effect control and ±100 the full control effect)
How it was run: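 CellSensor ESRE-bla HeLa cells, 1,500 per well, plated overnight, then exposed to compounds for 5 hr at 37 C. Beta-lactamase reporter read with LiveBLAzer B/G FRET substrate after 2 hr at room temperature, 405 nm excitation, 460 and 530 nm emission.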

[5] = qHTS assay to identify small molecule agonists of the endoplasmic reticulum stress response signaling pathway - cell viability counter screen (AID 1159517);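 further: HeLa cells carrying an ER stress response element beta-lactamase reporter; series mostly up to about 61 µM; on the % scale 0 is the no-effect control and ±100 the full control effect; nearly all actives have a fitted effect of over 50% in size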
How it was run: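 HeLa cells carrying an ESRE-driven beta-lactamase reporter receive compound for 5 hr at 37 C. Cell viability is then gauged with CellTiter-Glo by luminescence, 30 min at room temperature.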

[6] = qHTS assay to identify small molecule antagonists of the retinoid-related orphan receptor gamma (ROR-gamma) signaling pathway - cell viability counter screen (AID 1159520; active means well fitted curve in the direction sought with a large enough effect in the repeat runs; an effect the other way counts as inactive or inconclusive; further: on the % scale 0 is the no-effect control and ±100 the full control effect; nearly all actives have a fitted effect of over 50% in size)
How it was run: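 Cytotoxicity was read from cellular ATP (CellTiter-Glo luminescence) after 16 hr at 37 C with 1 uM doxycycline induction. The inducer was added 2 hr after compound transfer to Tet-on ROR gamma CHO cells.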

[7] = target: Nuclear receptor ROR-gamma (Homo sapiens) (UniProt P51449); test: qHTS assay to identify small molecule antagonists of the retinoid-related orphan receptor gamma (ROR-gamma) signaling pathway (AID 1159521; active means well fitted curve in the direction sought with a large enough effect in the repeat runs; an effect the other way counts as inactive or inconclusive)
How it was run: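 CHO Tet-on RORγ, RORE-luc reporter. Cpd 2 h pre-incubation, then dox hyclate 1 uM final, 16 h, 37 C/5% CO2. ONE-Glo luminescence; decrease = antagonist.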

[8] = qHTS assay to identify small molecule agonists of the AP-1 signaling pathway - cell viability counter screen (AID 1159525); further: nearly all actives have a fitted effect of over 55% in size
How it was run: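 Luminescent ATP readout (Cell Titer Glo, 30 min RT), normalised to DMSO and tetra n-octyl ammonium bromide controls. Cells were ME-180 AP-1-bla in 0.5% dialyzed FBS Opti-MEM, with a 5 h, 37 °C compound exposure.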

[9] = qHTS assay to identify small molecule agonists of the AP-1 signaling pathway (AID 1159526); further: on the % scale 0 is the no-effect control and ±100 the full control effect

Cc1c(Cl)cccc1[N+](=O)[O-]
inactive: outcome [1] | outcome [2] | outcome [3] | outcome [4] | outcome [5] | Potency [6] | Potency [7] | outcome [8] | Potency [9]

S=c1[nH][nH]c(=S)s1
inactive: outcome [1] | outcome [2] | outcome [3] | outcome [4] | outcome [5] | Potency [6] | Potency [7] | outcome [8] | Potency [9]

[O-][n+]1ccc(Cl)cc1
inactive: outcome [1] | outcome [2] | outcome [3] | outcome [4] | outcome [5] | Potency [6] | Potency [7] | outcome [8] | Potency [9]

COC(=O)C(C)(C)C
inactive: outcome [1] | outcome [2] | outcome [3] | outcome [4] | outcome [5] | Potency [6] | Potency [7] | outcome [8] | Potency [9]

OCC(O)c1ccccc1 (stereo not given)
inactive: outcome [1] | outcome [3] | outcome [4] | outcome [5] | Potency [6] | outcome [8] | Potency [9]

O=C(NC1CCN(CCc2c[nH]c3ccccc23)CC1)c1ccccc1
inactive: outcome [2] | outcome [3] | outcome [4] | outcome [5] | Potency [6] | Potency [7] | outcome [8]

Clc1nc2ccccc2nc1Cl
inactive: outcome [2] | outcome [3] | outcome [5] | Potency [6] | Potency [7] | outcome [8] | Potency [9]

Cc1ccccc1CCO
inactive: outcome [1] | outcome [2] | outcome [3] | outcome [4] | outcome [5] | Potency [7] | outcome [8] | Potency [9]

Oc1ccc(CCNCCCCCCNCCc2ccccc2)cc1O
inactive: outcome [2] | outcome [3] | outcome [4] | outcome [5] | Potency [6] | Potency [7] | outcome [8] | Potency [9]

CCCCCCCCCC(C)C=O (stereo not given)
inactive: outcome [1] | outcome [3] | outcome [4] | outcome [5] | Potency [6] | outcome [8] | Potency [9]

C/C=C1\[C@H]2C=C(C)C[C@]1(N)c1ccc(=O)[nH]c1C2
inactive: outcome [1] | outcome [2] | outcome [3] | outcome [4] | outcome [5] | Potency [6] | Potency [7] | outcome [8] | Potency [9]

CCCCC(CC)COCCC#N (stereo not given)
inactive: outcome [1] | outcome [2] | outcome [3] | outcome [4] | outcome [5] | Potency [6] | outcome [8] | Potency [9]

CC1(C)C(=O)NC(=O)N1CO
inactive: outcome [1] | outcome [2] | outcome [3] | outcome [4] | outcome [5] | Potency [6] | Potency [7] | outcome [8] | Potency [9]

O=C(O)c1cccc(C(=O)O)c1C(=O)O
inactive: outcome [1] | outcome [2] | outcome [3] | outcome [5] | Potency [6] | Potency [7] | outcome [8] | Potency [9]

CCc1ccc2c(c1)C(=O)c1ccccc1C2=O
inactive: outcome [1] | outcome [2] | outcome [3] | outcome [4] | outcome [5] | Potency [7] | outcome [8] | Potency [9]

O=C(OC1C[C@H]2CC[C@@H](C1)[N+]21CCCC1)C(O)(c1ccccc1)c1ccccc1 (stereo not given in full)
inactive: outcome [1] | outcome [2] | outcome [3] | outcome [4] | outcome [5] | Potency [7] | outcome [8]

CO[C@@H]1COCC[C@@H]1N[C@@H]1CC[C@@](C(=O)N2CCc3ncc(C(F)(F)F)cc3C2)(C(C)C)C1
inactive: outcome [1] | outcome [2] | outcome [3] | outcome [4] | outcome [5] | Potency [6] | outcome [8] | Potency [9]

COc1ccc(CN(CCN(C)C)c2ncccn2)cc1
inactive: outcome [1] | outcome [3] | outcome [4] | outcome [5] | outcome [8]

OCCCO
inactive: outcome [1] | outcome [2] | outcome [3] | outcome [5] | Potency [6] | Potency [7] | outcome [8] | Potency [9]

COc1cc(CNC(=O)CCCC/C=C/C(C)C)ccc1O
inactive: outcome [1] | outcome [2] | outcome [3] | outcome [4] | outcome [5] | Potency [6] | Potency [7] | outcome [8] | Potency [9]

CC1(COc2ccc(CC3SC(=O)NC3=O)cc2)CCCCC1 (stereo not given)
inactive: outcome [1] | outcome [2] | outcome [3] | outcome [4] | outcome [5] | Potency [6] | Potency [7] | outcome [8] | Potency [9]

CNc1ccccc1
inactive: outcome [1] | outcome [2] | outcome [3] | outcome [4] | outcome [5] | Potency [6] | Potency [7] | outcome [8] | Potency [9]

CCCCCCCCCCCCCCCCN
inactive: outcome [1] | outcome [2] | outcome [3] | outcome [4] | outcome [5] | Potency [7] | outcome [8]

Nc1ccc(C(=O)Oc2ccccc2)c(O)c1
inactive: outcome [1] | outcome [2] | outcome [3] | outcome [4] | outcome [5] | Potency [6] | Potency [7] | outcome [8] | Potency [9]

O=C1c2ccccc2C(=O)C1c1ccc2ccccc2n1
inactive: outcome [1] | outcome [2] | outcome [3] | outcome [4] | outcome [5] | Potency [6] | Potency [7] | outcome [8] | Potency [9]

O=C(O)c1ccc2c(c1)nc(C(=O)NC1CCN(C3CC3)CC1)n2Cc1cc(-c2ccc(Cl)s2)on1
inactive: outcome [1] | outcome [2] | outcome [3] | outcome [5] | activity, negative = cytotoxicity [6] -12.3% [at 19 µM] | activity change, negative = inhibition [7] -14.3% [at 19 µM] | viability change, negative = cytotoxic [8] 0.765% [at 15.8 µM] | activation [9] -0.694% [at 15.8 µM]

COc1ccc(C(=O)Nc2ccccc2)cc1[N+](=O)[O-]
inactive: outcome [1] | outcome [2] | outcome [3] | outcome [5] | Potency [6] | outcome [8] | Potency [9]

O=C(Cl)c1ccc(F)c(Cl)c1
inactive: outcome [1] | outcome [2] | outcome [3] | outcome [4] | outcome [5] | Potency [6] | Potency [7] | outcome [8] | Potency [9]

CC(C)NC(=O)c1ccccc1N
inactive: outcome [1] | outcome [2] | outcome [3] | outcome [4] | outcome [5] | Potency [6] | Potency [7] | outcome [8] | Potency [9]
